Assay [1] addresses Phospholipid hydroperoxide glutathione peroxidase GPX4 (Homo sapiens) (UniProt P36969). As to the kind of experiment: Primary qHTS Assay for Inhibitors of Recombinant Selenoprotein Glutathione Peroxidase 4 (GPX4) (AID 1845192). Further: nearly all actives have a fitted effect of over 65% in size. Further: potency means the concentration at half of the fitted maximal effect. The method in brief: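 qHTS, GR-coupled: GPX4 200 nM + cpd 30 min RT → GSH 1 mM, NADPH 0.5 mM, GR 100 nM → CHP 0.5 mM start; fluor 340/450 at t0 and t15 min; no-enzyme wells as control.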
In general terms: qHTS replaces the single test concentration by a dilution series.

Assay [2] concerns the target Luciferin 4-monooxygenase (Photinus pyralis) (UniProt P08659). The assay can be described thus: Primary firefly luciferase (FLuc) qHTS assay for identification of artifact compounds. (AID 1845220). Further: series mostly up to about 54 µM; nearly all actives have a fitted effect of over 60% in size. The method in brief:
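In this counter-screen for luciferase artifacts, test compounds met substrate (10 uM each luciferin and ATP) before 10 nM enzyme started the reaction. Light output was measured 5 min later.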

Assay [3] is described as follows: Primary fluorescence-based thiol-reactive (MSTI) qHTS assay for identification of artifact compounds. (AID 1845221).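 Further: series mostly up to about 54 µM; thiol-reactive compounds lower the probe fluorescence signal; nearly all actives have a fitted effect of over 65% in size.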 An outline of the steps:
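First, 4 uM MSTI in 2% DMSO/PBS pH 7.4 was dispensed; next, compounds were added; then plates sat 1 h at room temperature without light. Finally, emission at 598 nm was recorded.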

The subject of assay [4] is Nanoluciferase (engineered Oplophorus gracilirostris luciferase). The assay can be described thus: Primary Nanoluciferase (NLuc) qHTS assay for identification of artifact compounds. (AID 1845222).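 Further: NLuc secreted into diluted conditioned medium of S16 cells; series mostly up to about 54 µM.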 The method in brief:
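Using secreted nanoluciferase in S16 culture medium (0.22 um filtered, 1:55 dilution), compounds were preincubated 15 min at RT. Signal was generated with Nano-Glo reagent (1:100) over 5 min.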

Assay [5] is described as follows: Primary redox qHTS assay for identification of artifact compounds. (AID 1845223). The method in brief:
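Redox-cycling detection via DTT (250 uM final) oxidation coupled to Amplex Red (25 uM)/HRP (250 mU/mL) in HBSS. 15 min preincubation plus 30 min after DTT, room temperature. Ex/Em 525/598 nm; 4-parameter Hill fit against DMSO and 10 uM DA3003.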

The nature of assay [6]: Quantitative High-Throughput drug screen in 47 multiple myeloma cell lines against the NCATS MIPE library collection: FR4_PLB cell viability assay (AID 1918924; further: nearly all actives have a fitted effect of over 35% in size; further: potency means the concentration at half of the fitted maximal effect). An outline of the steps:
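qHTS of the MIPE 4.0 collection: 500 myeloma cells/well, 48 h drug exposure at 37C in 5% CO2, then CellTiter-Glo for 5 min at room temperature before luminescence reading.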

Assay [7] in a line: Quantitative High-Throughput drug screen in 47 multiple myeloma cell lines against the NCATS MIPE library collection: Delta47_JCRB cell viability assay (AID 1918925; further: potency means the concentration at half of the fitted maximal effect; nearly all actives have a fitted effect of over 45% in size). The method in brief:
(§1)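 Inhibition of cell viability is measured here. Each line was plated at 500 cells per well, treated with MIPE 4.0 drugs, kept 48 hours at 37C, then assayed for ATP content by CellTiter-Glo luminescence.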

Assay [8] is described as follows: Quantitative High-Throughput drug screen in 47 multiple myeloma cell lines against the NCATS MIPE library collection: EJM_DSMZ cell viability assay (AID 1918926; further: nearly all actives have a fitted effect of over 30% in size; further: potency means the concentration at half of the fitted maximal effect). The method in brief:
as §1

Assay [9] can be described thus: Quantitative High-Throughput drug screen in 47 multiple myeloma cell lines against the NCATS MIPE library collection: AMO1_DSMZ cell viability assay (AID 1918927; further: nearly all actives have a fitted effect of over 30% in size; further: potency means the concentration at half of the fitted maximal effect). An outline of the steps: as §1
A short description of assay [10]: Quantitative High-Throughput drug screen in 47 multiple myeloma cell lines against the NCATS MIPE library collection: ARP1_JJKsccF8 cell viability assay (AID 1918928; further: nearly all actives have a fitted effect of over 40% in size; further: potency means the concentration at half of the fitted maximal effect). The method in brief: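 CellTiter-Glo luminescence after 48 h exposure gives viability, scaled between DMSO-only (100%) and media-only (0%) controls. Library compounds are pinned onto 500 myeloma cells per well, incubated at 37C with 5% CO2.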

Records with an inconclusive call do not appear. The source made the active and inactive calls. The call rests on the fitted dose curve; in most records, active means well fitted curve in the direction sought with a large enough effect; inconclusive means small, poorly fitted or top-dose-only effect, or another doubt; inactive means no such curve, though single readings can be large; an effect the other way counts as inactive or inconclusive.

Chain of Phospholipid hydroperoxide glutathione peroxidase GPX4 (Homo sapiens) (P36969 whole entry, looked up): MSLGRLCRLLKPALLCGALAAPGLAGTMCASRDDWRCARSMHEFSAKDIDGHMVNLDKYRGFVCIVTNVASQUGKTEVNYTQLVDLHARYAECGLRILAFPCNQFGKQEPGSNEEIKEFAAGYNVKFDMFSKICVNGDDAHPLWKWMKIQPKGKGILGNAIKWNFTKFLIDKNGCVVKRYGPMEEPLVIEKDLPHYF

Take `CC(=O)Nc1ccc([C@H](C)C(=O)Nc2ncc(C(C)C)s2)cc1`: the Potency entry in assay [1], in [2], in [3] and in [4] was “inactive” each time. The compound was called inactive in assay [5]. The Potency in assay [6] is 1.87 µM (active); in assay [7] it was 1.48 µM (active); in assay [8], 0.743 µM (active); in assay [9], 0.662 µM (active); in [10] it was 2.64 µM (active).
For the compound `CC1CCC(C(=O)N(c2cc(C#CC(C)(C)C)sc2C(=O)O)C2CCC(O)CC2)CC1` (centres undefined), the Potency was 9.04 µM (active) in assay [1] and 23.5 µM (active) in [7]. Also, the Potency result in [2], in [3], in [4] and in [9] was “inactive” throughout.
On to `CC(C)C(=O)Nc1ncc(-c2cc(C(F)F)nn2-c2c(Cl)cccc2Cl)s1`, for which the Potency entry in assay [1], in [2], in assay [3] and in assay [4] was “inactive” each time. In addition, the result in assay [5] was inactive. For the same compound, the Potency in [7] is 26.4 µM (active); in assay [9], 8.33 µM (active).
`CN(C)C1CCN(C(=O)c2ccc(NC(=O)Nc3nc(N4CCOCC4)nc(N4CCOCC4)n3)cc2)CC1`: the Potency entry in assay [1], in assay [2], in assay [3] and in assay [4] was “inactive” each time. In addition, the outcome in [5] was inactive. The values for the Potency in [6], in [8] and in assay [9] were 0.0093 µM (active), 0.166 µM (active) and 1.18 µM (active), respectively.
On to `O=c1c(-c2ccc(O)cc2)coc2cc(O)ccc12`, for which the Potency result in [1], in assay [6], in [8] and in assay [9] was “inactive” each time.
Regarding `NC(=O)[C@@H](CCC(F)(F)F)N(Cc1ccc(-c2ncon2)cc1F)S(=O)(=O)c1ccc(Cl)cc1`, the Potency entry in assay [1] and in [9] was “inactive” throughout. Besides, the Potency is 16.6 µM (active) in assay [6] and 20.9 µM (active) in [8].
Consider `NC(CO)(CO)CCc1ccc(Sc2cccc(OCc3ccccc3)c2)cc1Cl`, for which the Potency result in assay [1] is “inactive”. Further, the values for the Potency in assay [7] and in assay [9] were 9.35 µM (active) and 20.9 µM (active), respectively.
As for `COc1cc(NC(=O)c2ccc(-c3ccc(Cl)cc3)o2)cc(OC)c1`, the Potency entry in assay [1], in [6], in assay [8] and in assay [10] was “inactive” throughout. Moreover, the Potency in [7] is 2.35 µM (active); in assay [9], 7.43 µM (active).
Take `Cc1cnc(C(=O)O)c[n+]1[O-]`: the Potency result in assay [1], in [6], in [8] and in [9] was “inactive” each time.
As to `O=c1cc(-c2ccccc2)oc2cc(O)cc(O)c12`, the Potency result in assay [1], in [6] and in assay [8] was “inactive” each time. Also, the Potency in assay [9] was 16.6 µM (active).
As to `CC(C)(Cc1ccc2ccccc2c1)NC[C@@H](O)COc1cccc(Cl)c1C#N`, the Potency entry in assay [1], in assay [6], in [8], in assay [9] and in [10] was “inactive” each time.
`Clc1cc(Cl)cc(CNc2ncncc2-c2ccc3c(c2)OCO3)c1`: the Potency entry in [1] was “inactive”. The Potency in assay [6] is 14.8 µM (active); in [7], 11.8 µM (active); in [9] it was 7.43 µM (active).
For the compound `Clc1ccc(C(c2ccc(Cl)cc2)n2cc[n+](CC(OCc3ccc(Cl)cc3Cl)c3ccc(Cl)cc3Cl)c2)cc1` (centres undefined), the Potency result in [1] is “inactive”. Further, the Potency in [6] is 20.9 µM (active); in assay [7], 8.33 µM (active); in assay [8] it was 16.6 µM (active); in assay [9], 16.6 µM (active); in [10], 11.8 µM (active).
As for `CC#CCn1c(N2CCC[C@@H](N)C2)nc2c1c(=O)n(Cc1nc(C)c3ccccc3n1)c(=O)n2C`, the Potency entry in [1], in assay [6], in assay [8] and in assay [9] was “inactive” in each case. In addition, in [10], the Potency was 2.96 µM (active).
For `CC(C)=CC[C@@H](O)C1=CC(=O)c2c(O)ccc(O)c2C1=O`, the Potency is 16.1 µM (active) in assay [1]; 0.662 µM (active) in assay [6]; 8.33 µM (active) in assay [7]; 0.418 µM (active) in [8]; 4.18 µM (active) in [9]; 1.32 µM (active) in assay [10].
Regarding `CO[C@@H](C(=O)N1Cc2[nH]nc(NC(=O)c3ccc(N4CCN(C)CC4)cc3)c2C1)c1ccccc1`, the Potency entry in assay [1] is “inactive”. For the same compound, the figures for the Potency in assay [6], in assay [7] and in [9] were 23.5 µM (active), 6.62 µM (active) and 4.69 µM (active), respectively.
As for `CC1(C)CCC2=C(O1)c1ccccc1C(=O)C2=O`, the Potency result in [1] was “inactive”. For the same compound, the Potency in assay [6] was 20.9 µM (active); in [7], 16.6 µM (active); in assay [8], 20.9 µM (active); in assay [9] it was 4.69 µM (active); in [10], 18.7 µM (active).
In the case of `O=c1c(O)c(-c2ccc(O)cc2)oc2cc(O)cc(O)c12`, the Potency result in assay [1] and in assay [6] was “inactive” in each case. Besides, the Potency in assay [7] was 20.9 µM (active); in assay [9], 9.35 µM (active).
Take `CC(C)n1cnc2c(NCCCCCCNC(=O)OC(C)(C)C)nc(NCCO)nc21`: the Potency result in [1] was “inactive”. For the same compound, the Potency is 14.8 µM (active) in [7], 20.9 µM (active) in assay [8] and 4.69 µM (active) in assay [9].
In the case of `CCCCCNC(=O)N1CCC(CN(Cc2ccc(Cl)cc2)Cc2ccc([N+](=O)[O-])s2)C1` (centres undefined), in assay [1], the Potency entry is “inactive”. Also, the Potency was 23.5 µM (active) in assay [6] and 18.7 µM (active) in [9].
As to `O=C(NCc1ccncc1)C12C[C@H]3C[C@@H](C1)CC(c1ccc(Cl)cc1)(C3)C2`, the Potency entry in assay [1] is “inactive”. Besides, the Potency is 14.8 µM (active) in assay [6], 16.6 µM (active) in assay [7] and 9.35 µM (active) in assay [9].
In the case of `COc1cccc2c1CCCC2CCCN1CCN(C2CCCCC2)CC1` (centres undefined), the Potency result in assay [1] is “inactive”. Also, the Potency in assay [6] was 23.5 µM (active); in [7], 16.6 µM (active); in assay [9], 23.5 µM (active); in [10], 18.7 µM (active).
In the case of `N#Cc1ccc(NC(=O)Nc2ccccc2Br)c2n[nH]nc12`, the Potency entry in assay [1], in assay [6] and in [10] was “inactive” in each case. The Potency in assay [9] is 14.8 µM (active).
For `N#C[C@H]1C[C@H]2C[C@@H]2N1C(=O)[C@@H](N)C12CC3CC(CC(O)(C3)C1)C2`, the Potency result in assay [1], in assay [6], in [8] and in [9] was “inactive” throughout. Besides, in assay [10], the Potency is 3.72 µM (active).
Turning to `Cc1ccc(C(=O)Nc2cccc(C(F)(F)F)c2)cc1Nc1nc(-c2cccnc2)nc2c1cnn2C`, in assay [1], the Potency result is “inactive”. The Potency is 9.35 µM (active) in [6], 5.26 µM (active) in [7], 18.7 µM (active) in [8] and 10.5 µM (active) in [10].
As for `O=c1cc(N2CCOCC2)oc2c(-c3cccc4c3sc3ccccc34)cccc12`, the Potency entry in assay [1] is “inactive”. Further, the Potency was 20.9 µM (active) in assay [6], 3.32 µM (active) in assay [7] and 5.26 µM (active) in assay [9].
`O=C(Nc1c(Cl)cncc1Cl)c1ccc(OC(F)F)c(OCC2CC2)c1`: the Potency entry in assay [1], in assay [6], in assay [8], in assay [9] and in assay [10] was “inactive” each time. Besides, the Potency in [7] is 26.4 µM (active).
As for `C[C@]12CC[C@@H]3c4ccc(O)cc4C[C@@H](CCCCCCCCCS(=O)CCCC(F)(F)C(F)(F)F)[C@H]3[C@H]1CC[C@H]2O` (some centres undefined), the Potency result in assay [1], in [6] and in assay [9] was “inactive” each time.

Source of the values: PubChem BioAssay (NCATS).
